This passage reports residual activity results from ChEMBL document CHEMBL2218924, “A broad activity screen in support of a chemogenomic map for kinase signalling research and drug discovery” (Biochem J, 2013).

Test [1] addresses Rho-associated protein kinase 2 (Homo sapiens) (UniProt O75116). The settings on record: at 1 µM.
Test [2] has the same target. Particulars: at 10 µM.
The target in test [3] is Proto-oncogene tyrosine-protein kinase receptor Ret (Homo sapiens) (UniProt P07949). The settings on record: at 1 µM.
Test [4] has the same target. The settings on record: at 10 µM.
The target in test [5] is Macrophage-stimulating protein receptor (Homo sapiens) (UniProt Q04912). Particulars: at 1 µM.
Test [6] has the same target. Particulars: at 10 µM.
In test [7] the target is Proto-oncogene tyrosine-protein kinase ROS (Homo sapiens) (UniProt P08922). Particulars: at 1 µM.
The target is the same in test [8]. The settings on record: at 10 µM.
Test [9] addresses T1, Tyrosine-protein kinase receptor TYRO3 (Homo sapiens) (UniProt Q06418).
T1 sequence (whole entry): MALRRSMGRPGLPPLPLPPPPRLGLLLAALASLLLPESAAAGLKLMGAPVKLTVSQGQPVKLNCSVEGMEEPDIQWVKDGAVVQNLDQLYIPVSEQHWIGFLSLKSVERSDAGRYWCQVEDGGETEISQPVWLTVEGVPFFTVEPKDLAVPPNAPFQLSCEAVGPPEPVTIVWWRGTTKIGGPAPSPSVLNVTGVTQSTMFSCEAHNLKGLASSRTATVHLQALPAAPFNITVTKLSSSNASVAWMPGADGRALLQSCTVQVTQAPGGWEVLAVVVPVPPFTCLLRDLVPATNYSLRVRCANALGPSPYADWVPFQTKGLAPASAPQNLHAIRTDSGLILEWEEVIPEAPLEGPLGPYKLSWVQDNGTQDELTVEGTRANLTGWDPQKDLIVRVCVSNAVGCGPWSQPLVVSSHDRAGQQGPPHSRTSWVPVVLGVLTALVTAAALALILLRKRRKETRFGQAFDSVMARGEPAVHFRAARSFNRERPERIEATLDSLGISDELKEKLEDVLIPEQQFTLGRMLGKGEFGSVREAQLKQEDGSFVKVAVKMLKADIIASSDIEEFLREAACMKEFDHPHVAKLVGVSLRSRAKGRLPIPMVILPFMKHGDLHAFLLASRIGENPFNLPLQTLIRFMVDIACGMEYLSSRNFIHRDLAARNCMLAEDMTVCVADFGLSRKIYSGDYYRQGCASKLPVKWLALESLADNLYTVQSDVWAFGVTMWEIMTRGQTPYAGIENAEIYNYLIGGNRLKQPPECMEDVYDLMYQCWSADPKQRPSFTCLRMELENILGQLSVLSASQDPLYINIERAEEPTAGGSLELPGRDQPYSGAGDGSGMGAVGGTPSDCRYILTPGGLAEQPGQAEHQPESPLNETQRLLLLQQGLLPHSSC
The settings on record: at 1 µM.

The target in test [10] is T1, Tyrosine-protein kinase receptor TYRO3 (Homo sapiens). Particulars: at 10 µM.

Sequence of Proto-oncogene tyrosine-protein kinase ROS (Homo sapiens) (P08922 whole entry): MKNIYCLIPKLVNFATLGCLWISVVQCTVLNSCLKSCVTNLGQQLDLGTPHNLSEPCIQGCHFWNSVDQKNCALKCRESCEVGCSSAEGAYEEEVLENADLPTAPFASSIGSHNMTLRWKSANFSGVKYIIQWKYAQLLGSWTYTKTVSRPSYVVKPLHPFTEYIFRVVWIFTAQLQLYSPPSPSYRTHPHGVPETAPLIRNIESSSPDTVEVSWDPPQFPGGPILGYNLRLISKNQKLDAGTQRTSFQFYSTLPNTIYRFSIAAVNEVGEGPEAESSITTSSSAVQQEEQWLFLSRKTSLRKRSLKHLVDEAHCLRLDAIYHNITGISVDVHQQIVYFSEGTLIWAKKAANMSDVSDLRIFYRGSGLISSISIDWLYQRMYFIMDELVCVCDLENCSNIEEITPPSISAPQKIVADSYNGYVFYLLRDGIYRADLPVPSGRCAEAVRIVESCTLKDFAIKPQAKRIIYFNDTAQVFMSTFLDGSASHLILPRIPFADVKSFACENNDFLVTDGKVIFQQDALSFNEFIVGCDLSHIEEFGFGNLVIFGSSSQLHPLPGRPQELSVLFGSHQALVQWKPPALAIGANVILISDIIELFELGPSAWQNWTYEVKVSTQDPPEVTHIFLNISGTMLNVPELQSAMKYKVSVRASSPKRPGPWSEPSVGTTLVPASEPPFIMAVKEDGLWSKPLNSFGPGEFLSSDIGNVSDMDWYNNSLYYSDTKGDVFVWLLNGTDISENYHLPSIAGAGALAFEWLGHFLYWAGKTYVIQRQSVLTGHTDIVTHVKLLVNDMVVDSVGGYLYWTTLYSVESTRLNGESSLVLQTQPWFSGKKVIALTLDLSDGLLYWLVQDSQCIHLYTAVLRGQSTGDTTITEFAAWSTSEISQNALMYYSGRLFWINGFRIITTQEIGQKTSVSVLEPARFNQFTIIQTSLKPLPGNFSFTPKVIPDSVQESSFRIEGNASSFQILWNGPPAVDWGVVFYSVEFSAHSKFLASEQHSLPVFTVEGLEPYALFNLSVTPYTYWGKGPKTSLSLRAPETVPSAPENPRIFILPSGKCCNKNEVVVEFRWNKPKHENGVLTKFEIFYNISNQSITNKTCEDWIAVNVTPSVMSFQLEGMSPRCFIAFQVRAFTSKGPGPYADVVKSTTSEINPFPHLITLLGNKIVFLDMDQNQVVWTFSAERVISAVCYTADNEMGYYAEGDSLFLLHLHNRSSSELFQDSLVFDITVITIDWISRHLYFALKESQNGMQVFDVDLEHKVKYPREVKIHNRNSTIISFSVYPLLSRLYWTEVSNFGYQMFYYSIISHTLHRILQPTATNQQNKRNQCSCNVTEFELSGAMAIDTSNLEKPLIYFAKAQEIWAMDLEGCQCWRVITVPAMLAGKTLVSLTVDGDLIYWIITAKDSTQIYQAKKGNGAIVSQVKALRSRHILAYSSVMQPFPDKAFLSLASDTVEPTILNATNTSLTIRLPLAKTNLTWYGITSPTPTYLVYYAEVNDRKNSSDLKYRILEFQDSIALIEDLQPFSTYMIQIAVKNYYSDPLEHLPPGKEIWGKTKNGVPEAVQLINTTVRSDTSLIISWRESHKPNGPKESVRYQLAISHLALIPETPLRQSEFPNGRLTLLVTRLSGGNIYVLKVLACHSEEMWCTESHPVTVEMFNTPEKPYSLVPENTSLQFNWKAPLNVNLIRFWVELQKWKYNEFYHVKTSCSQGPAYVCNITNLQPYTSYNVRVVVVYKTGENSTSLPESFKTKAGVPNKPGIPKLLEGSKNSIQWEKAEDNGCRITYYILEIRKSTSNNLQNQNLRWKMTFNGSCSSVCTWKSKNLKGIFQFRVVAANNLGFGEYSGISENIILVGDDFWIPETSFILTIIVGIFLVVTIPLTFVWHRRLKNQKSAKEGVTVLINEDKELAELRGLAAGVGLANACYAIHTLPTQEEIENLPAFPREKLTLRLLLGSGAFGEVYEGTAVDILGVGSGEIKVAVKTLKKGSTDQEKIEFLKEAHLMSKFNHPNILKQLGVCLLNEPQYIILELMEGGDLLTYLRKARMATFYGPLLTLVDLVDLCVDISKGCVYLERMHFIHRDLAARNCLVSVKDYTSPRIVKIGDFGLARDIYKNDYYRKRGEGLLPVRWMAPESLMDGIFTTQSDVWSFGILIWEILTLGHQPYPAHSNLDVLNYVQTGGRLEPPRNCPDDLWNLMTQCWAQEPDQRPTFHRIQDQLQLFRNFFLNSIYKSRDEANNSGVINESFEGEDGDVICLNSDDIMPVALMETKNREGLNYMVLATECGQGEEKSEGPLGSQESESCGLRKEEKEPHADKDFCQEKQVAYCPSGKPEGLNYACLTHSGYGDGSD
Sequence of Proto-oncogene tyrosine-protein kinase receptor Ret (Homo sapiens) (P07949 whole entry): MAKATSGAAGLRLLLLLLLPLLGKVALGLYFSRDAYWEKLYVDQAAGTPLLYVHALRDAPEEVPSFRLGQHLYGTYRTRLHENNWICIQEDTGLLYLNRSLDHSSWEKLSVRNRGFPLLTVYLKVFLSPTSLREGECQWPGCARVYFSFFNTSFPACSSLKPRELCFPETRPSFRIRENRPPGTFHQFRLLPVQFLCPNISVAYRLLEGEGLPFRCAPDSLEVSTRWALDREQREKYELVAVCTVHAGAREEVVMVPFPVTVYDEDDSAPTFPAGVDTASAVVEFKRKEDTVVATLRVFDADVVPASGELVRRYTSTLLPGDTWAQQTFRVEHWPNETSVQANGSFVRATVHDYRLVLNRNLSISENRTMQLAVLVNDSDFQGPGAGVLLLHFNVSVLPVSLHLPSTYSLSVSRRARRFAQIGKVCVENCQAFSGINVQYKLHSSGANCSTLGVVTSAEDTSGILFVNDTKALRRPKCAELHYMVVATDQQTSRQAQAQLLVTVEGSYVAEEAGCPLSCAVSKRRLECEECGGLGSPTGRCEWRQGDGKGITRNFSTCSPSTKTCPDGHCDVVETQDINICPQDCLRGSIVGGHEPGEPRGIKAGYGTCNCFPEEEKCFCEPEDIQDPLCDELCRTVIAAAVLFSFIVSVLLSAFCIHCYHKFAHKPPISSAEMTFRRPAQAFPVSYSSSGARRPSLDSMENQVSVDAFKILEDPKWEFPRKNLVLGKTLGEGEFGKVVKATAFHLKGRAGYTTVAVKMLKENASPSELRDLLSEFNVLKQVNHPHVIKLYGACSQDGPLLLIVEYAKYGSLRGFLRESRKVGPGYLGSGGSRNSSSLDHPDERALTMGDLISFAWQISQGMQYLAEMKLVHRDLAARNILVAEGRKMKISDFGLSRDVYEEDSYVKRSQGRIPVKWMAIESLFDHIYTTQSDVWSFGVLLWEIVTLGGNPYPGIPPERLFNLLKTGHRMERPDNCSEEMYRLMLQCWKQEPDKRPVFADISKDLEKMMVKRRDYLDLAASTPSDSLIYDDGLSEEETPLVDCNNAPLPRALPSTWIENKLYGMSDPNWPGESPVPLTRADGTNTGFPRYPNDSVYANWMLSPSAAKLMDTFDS
Sequence of Macrophage-stimulating protein receptor (Homo sapiens) (Q04912 25-304 limits assumed): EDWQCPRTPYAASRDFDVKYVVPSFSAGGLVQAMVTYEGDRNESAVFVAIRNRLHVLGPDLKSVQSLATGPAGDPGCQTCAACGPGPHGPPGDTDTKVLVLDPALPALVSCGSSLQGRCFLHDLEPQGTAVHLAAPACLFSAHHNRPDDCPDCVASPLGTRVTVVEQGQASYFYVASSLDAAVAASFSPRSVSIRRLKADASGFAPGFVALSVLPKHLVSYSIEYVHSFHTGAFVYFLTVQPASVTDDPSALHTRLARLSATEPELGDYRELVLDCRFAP
Sequence of Macrophage-stimulating protein receptor (Homo sapiens) (Q04912 310-1400 limits assumed): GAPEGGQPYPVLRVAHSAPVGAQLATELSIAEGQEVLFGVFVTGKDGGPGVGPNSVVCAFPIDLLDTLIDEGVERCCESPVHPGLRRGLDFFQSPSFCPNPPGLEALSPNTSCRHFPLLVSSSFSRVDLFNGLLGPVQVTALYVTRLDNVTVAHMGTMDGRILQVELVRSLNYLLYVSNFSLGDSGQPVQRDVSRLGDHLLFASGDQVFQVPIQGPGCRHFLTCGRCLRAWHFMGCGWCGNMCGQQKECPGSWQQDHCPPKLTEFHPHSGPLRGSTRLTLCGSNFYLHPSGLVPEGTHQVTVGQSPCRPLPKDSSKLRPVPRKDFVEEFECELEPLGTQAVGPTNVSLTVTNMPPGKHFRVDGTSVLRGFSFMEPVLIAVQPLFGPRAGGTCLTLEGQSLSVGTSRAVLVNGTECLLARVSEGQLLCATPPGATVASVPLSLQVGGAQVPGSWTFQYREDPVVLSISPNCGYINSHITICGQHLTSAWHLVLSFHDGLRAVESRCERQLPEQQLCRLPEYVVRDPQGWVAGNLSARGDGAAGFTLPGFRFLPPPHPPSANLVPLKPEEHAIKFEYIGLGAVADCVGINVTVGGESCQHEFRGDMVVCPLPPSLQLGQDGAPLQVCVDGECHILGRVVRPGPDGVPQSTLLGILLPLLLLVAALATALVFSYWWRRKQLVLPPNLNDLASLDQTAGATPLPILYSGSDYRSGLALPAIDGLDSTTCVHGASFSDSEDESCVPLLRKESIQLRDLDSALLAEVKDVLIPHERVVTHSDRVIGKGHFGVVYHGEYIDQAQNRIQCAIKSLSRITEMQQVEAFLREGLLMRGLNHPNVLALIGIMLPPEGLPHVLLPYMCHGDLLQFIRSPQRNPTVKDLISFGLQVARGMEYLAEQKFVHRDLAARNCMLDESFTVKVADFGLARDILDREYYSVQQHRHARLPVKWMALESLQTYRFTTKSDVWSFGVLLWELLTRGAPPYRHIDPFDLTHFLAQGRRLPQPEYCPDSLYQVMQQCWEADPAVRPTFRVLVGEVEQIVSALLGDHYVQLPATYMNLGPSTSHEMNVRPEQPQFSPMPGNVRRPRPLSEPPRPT

Consider `CC[n+]1c(/C=C/N(C)c2ccccc2)n(-c2ccccc2)c2ccc(-c3nc4ccccc4s3)cc21`, for which the residual activity in test [1] came out at 103%; in test [2], 93%; in test [3] it was 96%; in [4], 100%; in [5], 97%; in test [6], 57%. In addition, the residual activity is 105% in test [7], 102% in test [8], 99% in test [9] and 72% in test [10].
With `N#C/C(=C(\N)Sc1ccc(N)cc1)c1ccccc1C(F)(F)F`, the residual activity turned out to be 102% in test [1]; 95% in [2]; 109% in test [3]; 90% in test [4]; 88% in test [5]; 83% in test [6]. Also, the residual activity in [7] was 100%; in test [8], 89%; in test [9] it was 103%; in test [10], 98%.
Take `COc1ccc(CNc2nc(N(CCO)CCO)nc3c2ncn3C(C)C)cc1`: the residual activity in test [1] turned out to be 91%; in test [2] it was 96%; in [3] it was 108%; in test [4] it was 97%; in test [5], 76%; in [6], 85%. In addition, the residual activity was 96% in test [7], 85% in test [8], 116% in [9] and 97% in [10].
On to `CCC(=O)Nc1ccc2ncnc(Nc3cccc(Br)c3)c2c1`, for which the residual activity in [1] came out at 89%; in test [2], 88%; in test [3], 86%; in [4], 103%; in test [5], 90%; in [6], 70%. Besides, the residual activity in [7] turned out to be 92%; in test [8], 98%; in test [9], 90%; in [10], 93%.
For the compound `Cn1cc(/C=C2\C(=O)Nc3ccc(S(N)(=O)=O)cc32)c2ccccc21`, the residual activity was determined as 37% in test [1]; 13% in [2]; 1% in [3]; 1% in test [4]; 94% in test [5]; 82% in test [6]. For the same compound, the residual activity in [7] was determined as 98%; in [8], 109%; in test [9], 67%; in [10], 53%.
Consider `N#Cc1cnc2cnc(NCc3cccnc3)cc2c1Nc1ccc(F)c(Cl)c1`, for which the residual activity in test [1] is 2%; in [2], 3%; in [3], 88%; in [4], 62%; in test [5], 100%; in test [6], 88%. Besides, the residual activity in test [7] came to 67%; in test [8], 52%.
Take `CCOc1cc2ncnc(Nc3cccc(Br)c3)c2cc1OCC`: the residual activity stood at 91% in test [1]; 70% in [2]; 30% in test [3]; 1% in [4]; 101% in test [5]; 57% in test [6]. Further, the residual activity was 103% in [7], 100% in [8], 51% in test [9] and 16% in test [10].
In the case of `CNc1cc2c(Nc3cccc(Br)c3)ncnc2cn1`, the residual activity in [1] was 100%; in test [2], 85%; in test [3] it was 67%; in test [4], 75%; in test [5] it was 88%; in [6], 66%. Also, the residual activity in test [7] was found to be 96%; in [8] it was 99%; in test [9], 77%; in [10], 83%.
As for `CC(=O)O/N=C1\C(=C2\C(=O)Nc3cc(Br)ccc32)Nc2ccccc21`, the residual activity is 98% in [1]; 95% in test [2]; 6% in test [3]; -1% in test [4]; 85% in [5]; 89% in [6]. Further, the residual activity in [7] came to 100%; in test [8], 90%; in [9] it was 100%; in [10], 98%.
For the compound `COc1ccc(S(=O)(=O)N(CCO)c2ccccc2CN(C)C/C=C/c2ccc(Cl)cc2)cc1`, the residual activity in [1] was 100%; in [2] it was 91%; in test [3], 105%; in [4], 87%; in [5], 90%; in test [6], 88%. The residual activity in test [7] turned out to be 105%; in [8], 87%; in [9] it was 113%; in test [10], 112%.
Take `NC(=O)c1ccc2[nH]c(-c3ccc(Oc4ccc(Cl)cc4)cc3)nc2c1`: the residual activity came out at 83% in test [1]; 72% in [2]; 105% in test [3]; 85% in test [4]; 74% in [5]; 84% in test [6]. In addition, the residual activity in [7] stood at 92%; in [8], 84%; in test [9], 106%; in test [10], 97%.
`O=C(Nc1cccc(Nc2nccc(Nc3cccc(C(F)(F)F)c3)n2)c1)C1CC1`: the residual activity in test [1] is 108%; in [2], 88%; in test [3], 74%; in test [4] it was 81%; in test [5], 93%; in test [6], 38%. Besides, the residual activity in [7] is 102%; in test [8], 68%; in test [9], 70%; in [10], 89%.
For the compound `O=C1Nc2cc(Br)ccc2/C1=C1/Nc2ccccc2/C1=N\O`, the residual activity stood at 90% in [1]; 93% in test [2]; 1% in test [3]; 0% in test [4]; 79% in test [5]; 89% in [6]. The residual activity in test [7] is 90%; in [8], 87%; in [9], 81%; in [10], 78%.
In the case of `O=C1NC(=O)/C(=C/c2ccc3c(c2)OC(F)(F)O3)S1`, the residual activity in test [1] is 113%; in test [2], 89%; in [3], 91%; in test [4] it was 98%; in test [5] it was 100%; in test [6] it was 77%. Besides, the residual activity was determined as 105% in test [7], 108% in test [8], 96% in [9] and 105% in test [10].
With `Nc1nc(Nc2ccc(S(N)(=O)=O)cc2)nn1C(=S)Nc1c(F)cccc1F`, the residual activity in test [1] was 0%; in [2], 1%; in [3], 2%; in [4], -1%; in test [5] it was 7%; in test [6], 2%. The residual activity in test [7] was 70%; in [8] it was 16%; in [9] it was 14%; in [10] it was -1%.
With `O=[N+]([O-])c1ccc(-c2nc(-c3ccc(F)cc3)c(-c3ccncc3)[nH]2)cc1`, the residual activity in test [1] stood at 87%; in [2] it was 94%; in test [3] it was 78%; in test [4], 73%; in [5], 90%; in test [6], 90%. Further, the residual activity in test [7] amounted to 104%; in test [8], 91%; in [9], 86%; in test [10], 111%.
With `O=C1c2ccccc2-[n+]2ccc3c([nH]c4ccccc43)c21`, the residual activity stood at 89% in test [1]; 86% in [2]; 89% in [3]; 75% in [4]; 77% in test [5]; 70% in [6]. Further, the residual activity was determined as 89% in test [7], 88% in test [8], 104% in [9] and 107% in [10].
